Screens as filed in PubChem.
Shown are actives, neighbours in structure and some others; about 4.7% of the full set was active somewhere.
D1 PAM: human D1 dopamine receptor positive modulation | 360,000 compounds, 0.036% hits | P21728 | AID 504651 | HEK293 TREx D1 cells, calcium flux, dopamine EC20 potentiation | potentiation, % at 10 µM; in the data active means potentiation above about 30%
TRHR agonist: TRH receptor (human) agonism | P34981 | TRHR cells, calcium flux fluo-8, FDSS agonist mode | activation, % at 2 µM | 360,000 compounds, 0.18% hits
Target sequence (P34981 whole entry, looked up): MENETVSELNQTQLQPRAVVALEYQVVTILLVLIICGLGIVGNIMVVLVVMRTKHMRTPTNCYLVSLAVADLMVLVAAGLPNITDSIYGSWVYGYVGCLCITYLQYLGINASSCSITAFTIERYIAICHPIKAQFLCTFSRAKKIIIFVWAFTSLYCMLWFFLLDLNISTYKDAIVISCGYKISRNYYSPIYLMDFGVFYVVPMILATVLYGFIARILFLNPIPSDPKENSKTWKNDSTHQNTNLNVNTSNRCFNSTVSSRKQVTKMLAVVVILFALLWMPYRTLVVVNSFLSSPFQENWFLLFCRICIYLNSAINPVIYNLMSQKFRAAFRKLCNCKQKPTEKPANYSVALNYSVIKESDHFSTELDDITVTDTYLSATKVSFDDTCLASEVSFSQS
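Read-out: compound-evoked intracellular calcium rise in TRHR cells, fluo-8 dye, kinetic FDSS fluorescence at 1 s/cycle following a 10-cycle baseline. Cells cultured overnight before dye loading (30 min–1.5 h, RT).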
D1 antag: antagonists of human D1 dopamine receptor | AID 504652 | P21728 | HEK293 TREx D1 cells, calcium flux, dopamine EC80; active compounds read low | 360,000 compounds, 3.2% hits | activity change, negative = inhibition, % at 10 µM; in the data active means activity change below about -30%
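Antagonism measured as reduced calcium response to an EC80 dopamine addition following 180 s compound pre-read; cells were inducible HEK293 Trex D1 plated overnight at 30 C, read kinetically at 1 cycle/sec.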
D1 agonist: activates the human D1 dopamine receptor; activation, % at 2 µM; P21728; 360,000 compounds, 1% hits; AID 504660; HEK293 T-REx D1 cells, calcium flux, agonist mode
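Agonism was scored from calcium flux recorded over 180 s (1 read/s) after pintool compound addition, following a 10-cycle baseline. Cells were inducible force-coupled HEK293 TREx D1, plated overnight at 30 C and loaded with no-wash calcium dye.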
TRHR PAM: allosteric enhancers of human TRH receptor. P34981. TRHR cells, fluo-8 calcium fluorescence, EC20 TRH enhancement. enhancement, % at 2 µM. 360,000 compounds, 0.66% hits. AID 493056; in the data active means enhancement above about 30%
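Enhancer read-out: after compound pinning and an initial kinetic agonist-mode read, an EC20 of TRH (10 nM final) was injected and fluo-8 calcium signal (Ex 480/Em 530) followed at 1 s/cycle for 100 cycles in TRHR-expressing cells.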
Of the large screens only hits and unclear results are named; the others gave an inactive call; ! = not active in a repeat. Unless noted, no stated cut-off is given here; in the data, active means activation above about 30%; inactive means the rest.

Cc1cc2c(c(=O)n1Cc1ccc3c(c1)OCO3)C(c1cccnc1)C(C#N)=C(N)O2 (stereo not given)	D1 antag -90
O=[S+]([O-])(c1ccc2c(c1)OCCO2)N1CCN([S+](=O)([O-])c2cc(Cl)ccc2F)CC1	none
Cc1sc2nc(SCC(=O)N3CCCCC3)[nH]c(=O)c2c1C	none
CC(C)NC(=S)N/N=C/c1cc(Br)ccc1O	D1 antag -58
Cc1ccc(Cn2c(=O)n(Cc3ccco3)c(=O)c3oc4ccccc4c32)cc1	none
CCC(C)NC(=O)CSc1nc2cc3c(cc2c(=O)n1CCCCCC(=O)NCc1ccc2c(c1)OCO2)OCO3 (stereo not given)	none
COc1ccccc1CNC(=O)c1ccc(CS(=O)(=O)c2ccccc2C)o1	D1 antag -38.2!, D1 agonist 31.2!
COc1ccccc1Nc1nc(NCc2ccco2)c2ccccc2n1	D1 antag -93
CC1=Nc2cc(C(=O)NC3CCCC3)ccc2Sc2ccc(Cl)cc21	none
Cc1ccc(S(=O)(=O)c2[nH]c(-c3ccccc3)nc2SC(C)C(=O)O)cc1 (stereo not given)	none
Cc1ccc(NC(=O)CSc2nc3ccc(NC(=O)c4cccc(Cl)c4)cc3s2)c(C)c1	none
CC(=O)c1ccc(C(=O)N2CCc3c([nH]c4ccccc34)C2c2ccccn2)s1 (stereo not given)	D1 antag -30.9
Cc1ccc(S(=O)(=O)n2ccc3cccnc32)cc1	none
O=CN1CCN(C(=S)NC(=O)c2ccc(Cl)cc2)CC1	TRHR PAM 39
Cn1nc(-c2ccccc2)cc1NS(=O)(=O)c1ccccc1	D1 antag -36.3
COc1ccccc1CNS(=O)(=O)c1ccc2c(c1)CC(C)N2C(=O)C1CCC1 (stereo not given)	D1 antag -32!
COC(=O)Cn1ccc2cc(S(=O)(=O)N3CCCCC3)ccc21	D1 antag -50.9!
Cc1ccc(Cn2c(=O)n(-c3cc(C)cc(C)c3)c(=O)c3oc4ccccc4c32)cc1	none
CC(C)c1ccc(NC(=O)C2CCN(S(=O)(=O)c3cccc4nsnc34)CC2)cc1	none
Cc1ccccc1S(=O)(=O)Cc1ccc(C(=O)NCCCN2CCCC2)o1	none
CCN(C(=O)C(NS(=O)(=O)c1cccc2nsnc12)c1ccccc1)c1ccccc1 (stereo not given)	none
C=C[C@@H]1c2cc(C)ccc2N(S(=O)(=O)c2ccc(C)cc2)[C@H](c2ccc(OC(C)=O)cc2)C1(C#N)C#N	D1 agonist 40 (no result: D1 antag)
CN1CCN(Cc2ccc(Sc3ccc(Cl)cc3)c([N+](=O)[O-])c2)CC1	D1 agonist 79
CCC(C)(C)c1ccc(OCCCC[n+]2ccc(C)cc2)c(C(C)(C)CC)c1	D1 agonist 127
CCN(CC(=O)Nc1ccccc1OC)C(=O)CCc1ccccc1	TRHR PAM 39.5
CN(CC(=O)NC(=O)NCc1ccccc1)Cc1ccc(Cl)c(Cl)c1	none
CCOC(=O)CC1c2cc(OCC)c(OCC)cc2CCN1C(=O)Nc1cccc(Cl)c1 (stereo not given)	none
CCN1CCN(CCNC(=O)c2ccc(/C=C3/Sc4ccccc4N(Cc4ccccc4C)C3=O)cc2)CC1	D1 agonist 39.6
CN(C)S(=O)(=O)c1ccc(NC(=O)C2COc3ccccc3O2)cc1 (stereo not given)	none
O=C(N/N=C/c1cc([N+](=O)[O-])ccc1Cl)c1cc(-c2ccccc2)nc2ccccc12	D1 antag -47
COc1cc(/C=C(\C#N)C(=O)Nc2ccc3c(c2)OCCO3)ccc1O	D1 agonist 40.6
Cc1ccc(NS(=O)(=O)c2ccc(C(=O)NCC(c3ccco3)N3CCCCC3)cc2)cc1 (stereo not given)	D1 agonist 38.6
CCOc1ccc(C(=O)CCC(=O)N(CC)CC(=O)NCc2cccs2)cc1	none
O=C(OCC#CCSc1nnc(-c2cccc3ccccc23)o1)c1ccco1	D1 agonist 32!
Cc1cccc(NS(=O)(=O)c2ccc3c(c2)CC(C)N3C(=O)C2CCC2)c1C (stereo not given)	D1 antag -34
CC(=O)Nc1ccc(N2C(=O)c3cccc4c(O)ccc(c34)C2=O)cc1	TRHR agonist 199.4, D1 agonist 283.3, TRHR PAM 34.5
CCOc1cc(C(=O)N2CC(=O)Nc3ccc(F)cc3C2c2ccccc2)cc(OCC)c1OCC (stereo not given)	none
CN(C)CCCN(C(=O)c1ccc([N+](=O)[O-])o1)c1nc2cc3c(cc2s1)OCO3	D1 antag -47
COc1ccc(NC(=S)NCc2ccccc2Cl)c(OC)c1	D1 antag -33
Cc1ccc2occ(/C=N/NC(=O)c3ccc(Cl)cc3)c(=O)c2c1	none
COc1ccccc1N=Nc1c(O)[nH]c2ccc(Br)cc12	D1 antag -60
Oc1ccccc1C(=S)N1CCN(c2cccc(Cl)c2)CC1	D1 antag -39
Cc1cccc(C(=O)Nc2c(C(=O)N3CCN(c4ccc(F)cc4)CC3)oc3ccccc23)c1	none
O=C(Nc1ccc2c(c1)OCCO2)C1CCN(C(=O)c2ccc([N+](=O)[O-])cc2)CC1	D1 antag -31
CC(=O)c1ccc(S(=O)(=O)Nc2ccc(-c3ccc(N4CCCCC4)nn3)cc2)cc1	TRHR PAM 31
CCCCn1c(N)c(N(CCC(C)C)C(=O)CN2C(=O)C3CCCCC3C2=O)c(=O)[nH]c1=O (stereo not given)	none
O=C(Nc1cccc(-n2cccn2)c1)C1CCCN(Cc2ccccc2F)C1 (stereo not given)	D1 antag -36
O=C(NCCc1ccccc1)C1COc2ccccc2C1 (stereo not given)	none
O=C(Nc1ccnn1C1CCN(Cc2ccc3nonc3c2)CC1)c1cccc(F)c1	D1 antag -39
CCOCCCNC(=S)N1CCN(c2nc(-c3ccccc3)cs2)CC1	none
CCc1ccc2c(Cl)c(C(=O)N/N=C/c3c[nH]c4ccccc34)sc2c1	none
CC(=O)c1ccc(OCC(O)CN2CCOCC2)cc1 (stereo not given)	D1 antag -35.1
Cc1ccc(C(=O)/C=C/c2cn(CC(O)CN3CCCCCC3)c3ccccc23)cc1 (stereo not given)	D1 agonist 59
Cc1ccc2nc(-c3ccsc3)c(Nc3ccc(Cl)cc3)n2c1	none
Cc1cccc(C(=O)NNC(=O)c2ccc(Br)cc2)c1	none
CCCNC(=S)N1CCN(c2nc(-c3ccc(C)cc3)cs2)CC1	D1 antag -35
CC1CCN(C(=O)CC(NC(=O)c2ccccc2Cl)c2ccccc2)CC1 (stereo not given)	none
COc1ccc(CC(=O)Nc2c(C(=O)N3CCN(c4ccccc4)CC3)oc3ccccc23)cc1OC	D1 antag -31!
Cc1cc(Br)ccc1NCc1ccccn1	D1 antag -56
C/C(CC(=O)Nc1ccc(C)c(Cl)c1)=N\NC(=O)c1cccc(O)c1	TRHR PAM 32
CCOc1ccc(OCCCCNC(C)(C)C)cc1	D1 antag -81
O=C(CCN1CCN(C(c2ccccc2)c2ccccc2)CC1)N/N=C/c1ccc(O)cc1	D1 antag -72
O=C(NCCc1ccccc1)c1ccc2c(c1)N(Cc1ccc(Cl)cc1)C(=O)c1ccccc1S2(=O)=O	none
O=C(CSc1ccc(-c2ccc(Cl)cc2)nn1)Nc1ccc2c(c1)OCCO2	D1 antag -31
CCN(C(=O)CSc1nc2ccccc2n1Cc1ccc(F)cc1Cl)c1ccccc1	none
